Entries with a potency or affinity are not part of this list. Calls of active or inactive are those of the source. Cut-off not given; nearly all actives show IC50 up to about 0.91 µM.
What follows are compounds tested against Calcium-dependent protein kinase 4 (Plasmodium falciparum (isolate 3D7)) (UniProt Q8IBS5) (assay: PfCDPK4 kinase inhibitors, biochemical, TCAMS library (AID 1159588)). Conditions: recombinant PfCDPK4, Kinase-Glo ATP depletion luminescence.
Chain of Calcium-dependent protein kinase 4 (Plasmodium falciparum (isolate 3D7)) (Q8IBS5 whole entry, looked up): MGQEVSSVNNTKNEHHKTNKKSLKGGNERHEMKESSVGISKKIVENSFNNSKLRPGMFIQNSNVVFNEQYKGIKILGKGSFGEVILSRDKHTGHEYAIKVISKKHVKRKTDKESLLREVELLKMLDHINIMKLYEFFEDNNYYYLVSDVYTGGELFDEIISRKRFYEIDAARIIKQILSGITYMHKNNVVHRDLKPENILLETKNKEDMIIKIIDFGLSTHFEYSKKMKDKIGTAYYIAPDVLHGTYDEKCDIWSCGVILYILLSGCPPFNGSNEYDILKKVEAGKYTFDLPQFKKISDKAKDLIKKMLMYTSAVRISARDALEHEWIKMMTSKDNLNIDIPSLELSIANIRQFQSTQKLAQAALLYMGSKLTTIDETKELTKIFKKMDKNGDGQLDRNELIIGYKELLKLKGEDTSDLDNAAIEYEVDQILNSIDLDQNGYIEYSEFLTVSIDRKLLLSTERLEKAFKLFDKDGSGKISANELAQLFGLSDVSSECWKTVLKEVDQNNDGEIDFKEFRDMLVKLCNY

outcome, inactive:
CC(C)N1CCN(C(CN2CCN(CCCOc3ccccc3-c3ccccc3)CC2)c2ccc(F)cc2)CC1 (centres undefined)
Cc1cc(OCCCN2CCC(NS(=O)(=O)c3cc(Br)c(Cl)s3)CC2)c2ccccc2n1
Cc1nnsc1C(=O)Nc1ccc(-c2ccc(-c3nc4c(C)cccc4[nH]3)s2)cc1
CN(C)CCCNc1ncnc2c1[nH]c1ccc(Cl)cc12
Cc1cc(N)cc2[nH]c(-c3ccc(N)cc3)nc12
O=C(Nc1cccc(CN2CCN(C(=O)c3cccc(F)c3)CC2)c1)c1cccs1
OCCN1CCN(C(=S)Nc2ccccc2)CC1
CC(=O)Oc1c(C2CCN(CCCCNC(=O)c3ccc(NC(=O)c4ccc(Cl)cc4)cc3)CC2)ccc2ccccc12
CCOC(=O)c1c(CNc2ccncc2)n(C)c2cc(Br)c(OC(C)=O)cc12
O=C(Nc1ccccc1N1CCOCC1)c1ncoc1-c1ccccc1C(F)(F)F
Cc1nc(-c2cccc(Nc3nccc(NCC(O)c4ccc(C(F)(F)F)cc4)n3)c2)cs1 (centres undefined)
OCc1c(Cl)cc(Cl)cc1CNCCCNc1nc2ccccc2[nH]1
COC(=O)c1cccc(CNCc2cccc(-c3cccc(-c4nc5ccc(F)cc5[nH]4)c3)c2)c1
CC(C)(C)c1ccc(OC(=O)c2ccc(NC(=O)N[C@@H](Cc3ccc(O)cc3)C(=O)NC3CCN(Cc4ccc(O)cc4)C3)cc2)cc1 (some centres undefined)
CN1CCC(N(Cc2ccc(-c3ccc(C(F)(F)F)cc3)cc2)C(=O)Cn2cc(Cc3cnn(C)c3)c(=O)nc2SCc2cccc(F)c2F)CC1
c1ccc2c(CNc3ccnc(NCc4cccc5ccccc45)n3)cccc2c1
O=C(Nc1cccc(CN2CCN(Cc3ccc(O)cc3)CC2)c1)c1cc2ccccc2s1
CC(=O)Nc1ccc(C(=O)Nc2ccc(-c3csc(-c4nc5ccccc5[nH]4)c3)cc2)cn1
CC1(C)N=C(N)N=C(N)N1OCc1ccc(-c2ccccc2)cc1
Cc1ccc2c(NN=Cc3cccc(Cl)c3)cc(C)nc2c1
COc1ccc2nccc([C@@H](O)CN3CCC(NCc4cc5cc(C)ccc5s4)CC3)c2c1
Cc1cccc2sc(N(CCCn3ccnc3)C(=O)C=Cc3cccs3)nc12
O=C(NCCCCN1CCC(c2ccc3c(c2OCC(O)c2ccc(Cl)cc2)CCCC3)CC1)c1ccc(-c2ccc(C(F)(F)F)cc2)cc1 (centres undefined)
OC(CNCCc1ccccc1)Cn1c2ccc(Cl)cc2c2cc(Cl)ccc21 (centres undefined)
Cc1cc(N(C)C2CCN(CC3CCCCC3)C2)nc(Nc2ccc(Cl)cc2)n1 (centres undefined)
COc1ccc(CN2CCC(NCc3ccc(C(F)(F)F)cc3)CC2)cc1
O=C(Cc1ccccc1)NC(CCN1CCC(N(C2CC2)S(=O)(=O)c2cccc(C(F)(F)F)c2)CC1)c1ccc(Cl)c(Cl)c1 (centres undefined)
COc1cccc(C(=O)NC(c2ccc(Cl)cc2Cl)c2cc(Cl)c3cccnc3c2O)c1 (centres undefined)
O=C(Nc1ccc(N2CCN(C(=O)C=Cc3ccccc3)CC2)c(Cl)c1)c1ccc([N+](=O)[O-])o1
CCCN1CCN(CCCNC(=O)c2cc3c(-c4ccc(Cl)cc4)nn(C)c3s2)CC1
Cn1nccc1C(=O)NCCNCc1ccc(-c2ccc(-c3nc4ccc(F)cc4[nH]3)cc2)cc1
O=C(Nc1ccc(Cl)c(-c2nc3ccccc3[nH]2)c1)c1ccc(-c2ccc(Cl)cc2)o1
COc1cc(N(Cc2ccccc2C)S(=O)(=O)Cc2ccccc2[N+](=O)[O-])c(OC)cc1Cl
Cc1onc(-c2ccccc2)c1C(=O)Nc1nc(-c2ccccn2)nc2ccsc12
N#Cc1cc(C(=O)Nc2ccccc2)c(N)nc1SCC(=O)Nc1ccc(Br)cc1
O=C(Nc1ccc(Oc2ccccc2)cc1)N[C@H]1CCN(Cc2ccc(OCCCN3CCCCC3)cc2)C1
CCOC(=O)NC1=NC(C)(C)N(OCCCOc2cc(Cl)c(Cl)cc2Cl)C(N)=N1
Cc1ccc(/C=C/C(=O)NC2CCC(N3CCC(c4ccccc4C)CC3)CC2)cc1F (centres undefined)
Cc1ccc(CNC(=O)[C@H](CCCN)Nc2cc(C)nc(NCC3CCCCC3)n2)cc1

— PubChem BioAssay
